# Out of some 320,000 compounds screened, about 2,100 (0.66%) were called active. The entries come from a sample that favours actives as a whole. Values without a mark were called inactive.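 How the source made its calls: active means inhibition above the mean inhibition of all tested compounds plus 3 SD, set per campaign (cut at about 40% in these data); inactive means the rest.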
# Molecular target: Induced myeloid leukemia cell differentiation protein Mcl-1 (Homo sapiens) (UniProt Q07820)
# Test: inhibitors of MCL1 binding to BIM-BH3, primary screen, biochemical, fluorescence polarization (AID 2057);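 further: 0% = DMSO wells and 100% = unlabeled Bim-BH3 peptide control; higher means more loss of mP so more displacement of Bim peptide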
# Conditions: GST-MCL1 / FITC-Bim-BH3 fluorescence polarization; at 10.9 µM; active compounds read high
# Chain of Induced myeloid leukemia cell differentiation protein Mcl-1 (Homo sapiens) (Q07820 whole entry, looked up): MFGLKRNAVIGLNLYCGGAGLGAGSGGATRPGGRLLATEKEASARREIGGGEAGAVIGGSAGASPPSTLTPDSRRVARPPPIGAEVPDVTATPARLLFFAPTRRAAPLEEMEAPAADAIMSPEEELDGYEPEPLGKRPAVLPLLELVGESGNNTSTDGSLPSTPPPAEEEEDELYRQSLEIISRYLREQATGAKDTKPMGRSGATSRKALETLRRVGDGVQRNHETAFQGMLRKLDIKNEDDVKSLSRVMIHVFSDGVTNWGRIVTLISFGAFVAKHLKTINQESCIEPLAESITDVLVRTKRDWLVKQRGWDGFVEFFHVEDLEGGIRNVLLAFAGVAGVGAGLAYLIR
row,SMILES,inhibition
1,O=C(CCS(=O)(=O)c1ccccc1)NC1CCCC1,-0.76%
2,O=C(CN1CCN(c2ccccc2O)CC1)NC(=O)NCc1ccccc1,5.09%
3,COc1ccc(CCN2C(=O)N(c3ccc(OC)cc3)C(=O)C2CC(=O)Nc2ccc(OC)cc2)cc1 (stereo not drawn),2.06%
4,O=C(NCc1cccnc1)C12CC3CC(CC(C3)C1)C2,3.8%
5,Clc1ccccc1CSc1nnc(-c2ccco2)c(-c2ccco2)n1,79.9% (active)
6,CC/C(C)=N/Nc1nc2sc3c(c2c(=O)[nH]1)CC(C)(C)OC3,85% (active)
7,CCN(C(=O)CSc1ncnc2sccc12)c1c(N)n(Cc2ccccc2)c(=O)[nH]c1=O,0.53%
8,CCOc1cc(NC(=S)NCCCOC)c(OCC)cc1NC(=O)c1ccco1,9.31%
9,COc1ccc(CNc2nc3c(c(=O)[nH]c(=O)n3C)n2Cc2ccccc2)cc1,5.54%
10,Cc1cc(O)c(Sc2ccccc2)c(=O)o1,2.06%
11,COc1cccc(-c2nc(CS(=O)CC(=O)NCc3ccc(F)cc3)c(C)o2)c1 (stereo not drawn),0.44%
12,COC1=C(N2CCOCC2)C(=O)c2ccccc2C1=O,6.69%
13,CCc1ccc(-c2cc(C)no2)cc1S(=O)(=O)NCCc1ccc(S(N)(=O)=O)cc1,7.69%
14,Nc1cc(N2CCCCCC2)c2nonc2c1[N+](=O)[O-],48% (active)
15,CC(NC(=O)CSc1nc2c(cc1C#N)CN(C)CC2)c1ccccc1 (stereo not drawn),45% (active)
16,O=C(OCC1OC(Oc2ccc(O)cc2)C(O)C(O)C1O)c1ccccc1 (stereo not drawn),-1.58%
17,Cc1cccn2c(=O)c3cc(C(=O)NCCN4CCOCC4)c(=N)n(Cc4cccnc4)c3nc12,46.7% (active)
18,Cc1cc(C)c(/C=C2\C(=O)Nc3ccccc32)[nH]1,180% (active)
19,CC(=O)N1CCC(C(=O)OCc2ccc(Cl)cc2)(c2ccccc2)CC1,7.68%
20,CCOC(=O)C1CCN(C(=O)Nc2ccc(C)c(Cl)c2)CC1,4.72%
21,Cc1c(C)c2ccc(OCC(=O)N3CCC(C(=O)O)CC3)c(C)c2oc1=O,-1.79%
22,O=C(CNC(=O)C1COc2ccccc2O1)N/N=C/c1cc(Br)c(O)c(Br)c1 (stereo not drawn),10.8%
23,Cc1noc(C)c1-c1nc(CSc2ccc(Cl)cc2)no1,7.94%
24,COc1ccc(-c2nc(CS(=O)CC(=O)NCc3ccccn3)c(C)o2)cc1 (stereo not drawn),111% (active)

row,SMILES,inhibition
1,CCOc1ccccc1NC(=O)C1CCCN(S(=O)(=O)c2ccccc2)C1 (stereo not drawn),-2.29%
2,COc1ncnc2c1N=C1CC(C)(C)CC(N)=C1S2,191% (active)
3,C=CCN1C=C2C(=O)C(C)(OC(=O)CCc3ccccc3)C(=O)C=C2C=C1c1ccc(C#N)cc1 (stereo not drawn),23.9%
4,O=C(c1ccc(OC2CCN(C(=O)c3cccnc3)CC2)cc1)N1CCCCCC1,1.48%
5,CCCC[C@@H]1CN=C(N)N1CCc1cc(C(F)(F)F)cc(C(F)(F)F)c1,10.6%
6,COc1ccc(C2C=C(c3ccc(Br)cc3)Nc3nc(NS(C)(=O)=O)nn32)cc1 (stereo not drawn),175% (active)
7,Fc1cccc(Cl)c1CSc1ccc(-c2ccco2)nn1,17.6%
8,Cc1ccc(C(=O)Nc2ccc3c(c2)OCO3)cc1S(=O)(=O)N1CCCCC1,7.58%
9,C[N+](C)(CCCCCC[N+](C)(C)CCCN1C(=O)c2cccc3cccc(c23)C1=O)CCCN1C(=O)c2cccc3cccc(c23)C1=O,-10.5%
10,CC(=O)c1ccc(-c2ccc(Cn3c(C)nc4cc(N)c(C)nc43)cc2)cc1,8.3%
11,COc1cc2c(cc1OC)C(C)N(S(=O)(=O)c1cnc(Cl)c(Cl)c1)CC2 (stereo not drawn),0.66%
12,Cc1ccc(C2Nc3cccc4cccc(c34)N2)cc1,53.9% (active)
13,Cc1cc(-c2nnc(SCC(=O)Nc3ccc(S(N)(=O)=O)cc3)n2N)n[nH]1,-7.81%
14,CCCSc1ncccc1C(=O)O,-3.51%
15,COC(=O)c1cc(NS(=O)(=O)c2ccc3c(c2)c(=O)n(C)c(=O)n3C)cc(C(=O)OC)c1,3.04%
16,CC(C)(C)OC(=O)NCCCC1=CC2=CC(=O)C(C)(OC(=O)c3ccco3)C(=O)C2=CO1 (stereo not drawn),81.6% (active)
17,O=C(C1=C(O)C(=O)N(c2ncccn2)C1c1cccs1)c1ccco1 (stereo not drawn),117% (active)
18,O=C(NCCC1CCCCN1S(=O)(=O)c1ccc(Cl)cc1)C(=O)NCc1ccco1 (stereo not drawn),9.57%
19,COc1ccc(-c2cc(C(=O)N(C)Cc3ccccc3)c3ccccc3n2)cc1,-5.9%
20,COC(=O)c1ccc(SCc2ccccc2)nc1,11.2%
21,CCOc1ccccc1NC(=S)N1CCN(c2cccc(C)c2C)CC1,4.81%
22,C=CCOc1cccc(C2C(C(=O)c3ccc(C)o3)=C(O)C(=O)N2CCCn2ccnc2)c1 (stereo not drawn),-4.11%
23,O=C(CC1N=C2c3ccccc3N=C(SCc3ccccc3Cl)N2C1=O)NCc1ccco1 (stereo not drawn),19.4%
24,CC(=O)c1ccc(N2C(=NC(=O)C(C)C)SC3CS(=O)(=O)CC32)cc1 (stereo not drawn),2.13%

row,SMILES,inhibition
1,C=CCNc1nnc(C)c2ccccc12,-0.12%
2,NS(=O)(=O)c1ccc(N=Nc2c(O)[nH]c3ccc(Br)cc23)cc1,44.2% (active)
3,CC1(NC(=O)CCS(=O)(=O)c2ccc(Cl)cc2)CCS(=O)(=O)C1 (stereo not drawn),-1.26%
4,Cc1cc(C)c2c(-n3cccc3)c(C(=O)NNS(=O)(=O)c3ccc(F)cc3)sc2n1,13.1%
5,CC(C)OC(=O)CN1C(=O)C(=O)c2ccccc21,3.82%
6,O=C(Cn1c(NCCO)nc2ccccc21)c1ccc(Cl)cc1Cl,-2.09%
7,COc1ccc(N(CC(=O)NC2CCCCC2)S(=O)(=O)c2c(C)[nH]c(=O)[nH]c2=O)cc1,5.18%
8,CCOC(=O)CNc1nc2ccccc2n2c(C)nnc12,6.27%
9,CCCC(C(=O)OCCN(CC)CC)(c1ccccc1)c1ccccc1,-3.08%
10,O=C(O)CCn1c(Cc2ccccc2)nc2ccccc21,1.68%
11,O=C(O)c1ccc(S(=O)(=O)N2CCOCC2)o1,-0.62%
12,COC(=O)C1CCN(C(=O)c2cc(=O)[nH]c3ccccc23)CC1,-5.36%
13,Cc1cc(/C=C2\SC(=Nc3ccc(N4CCOCC4)cc3)N(C)C2=O)c(C)n1-c1cccnc1,-2.16%
14,CCOC(=O)c1ccc[n+](CC(=O)Nc2ccccc2OC(F)F)c1,-5.72%
15,O=c1[nH]c(-c2ccccc2)c(-c2ccccc2)[nH]1,1.68%
16,CCCCn1c(N)c(N(CC(C)C)C(=O)c2ccc(-n3c(C)ccc3C)cc2)c(=O)[nH]c1=O,-0.69%
17,CC(C)CCN1CCN(Cc2cn[nH]c2C2CCCCC2)CC1CCO (stereo not drawn),-6.25%
18,CCOc1ccc(C2=CC(c3ccccc3)n3ncnc3N2)cc1 (stereo not drawn),6.81%
19,COCCn1c(SCC(=O)Nc2nc(C)cs2)nnc1C(C)C,-2.37%
20,COc1ccc(C(=O)NCCNc2ccc([N+](=O)[O-])cn2)cc1,-2.53%
21,CCNC(=O)CC1C(=O)N(c2ccc(OC)cc2)C(=S)N1CCc1ccncc1 (stereo not drawn),-3.91%
22,O=c1[nH]n2c(-c3ccccc3)nc(O)c2c2ccccc12,-5.68%
23,Cc1ccc(Cc2cnc(NC(=O)/C(C#N)=C/c3ccc(-c4cccc([N+](=O)[O-])c4)o3)s2)cc1,-0.71%
24,CC(C)(C)NC(=O)COC(=O)c1cc(Br)ccc1Cl,-2.96%

row,SMILES,inhibition
1,Cc1ccn2cc(-c3nonc3C)cc2c1,11.9%
2,CC1(C)NC(=O)N(CC(=O)Nc2cc(C(F)(F)F)cc(C(F)(F)F)c2)C1=O,-2.94%
3,Cn1c(Nc2ccccc2)cc(=O)n(C)c1=O,-3.95%
4,COc1cccc(Nc2ncccc2C(=O)O)c1,1.4%
5,CCN(CC)C(=O)Oc1ccc(Br)cc1C(=O)Nc1ccc(F)c(Cl)c1,1.92%
6,COc1ccc(CNc2nnnn2C)cc1,2.94%
7,O=C1c2ccccc2-c2ncnc3c(N4CCOCC4)cc(N4CCOCC4)c1c23,48.8% (active)
8,CCCN1CC=C2C(C#N)=C(N)C(C#N)(C#N)C(c3cc(OC)ccc3OC)C2C1 (stereo not drawn),68.3% (active)
9,CCOC(=O)c1c(N)sc(C(C)=O)c1C,12.2%
10,CC1(C)CCc2nc(SCc3ccccc3)c(C#N)cc2C1,-2.93%
11,COc1ccc(O)c(/C=N/N=C/c2cccc([N+](=O)[O-])c2)c1,3.97%
12,CN(C)N=Nc1ccc2nc[nH]c2c1,2.69%
13,CCOC(=O)c1cc(C#N)c(N2CCCCC2)nc1-c1ccccc1,2.02%
14,Cc1ccc2nnn(Cc3cccc(C(C)(C)C)c3O)c2c1,-0.36%
15,CSCCC(NC(=O)c1ccc(Cl)cc1Cl)C(=O)NNC(=O)c1csc(N2CCOCC2)n1 (stereo not drawn),12.3%
16,CC1CCN(C(=O)c2ccccc2NC(=O)Cc2ccccc2)CC1,2.82%
17,COC(=O)[C@H](Cc1ccccc1)NC(=O)Nc1ccc(OC)cc1,2.03%
18,O=C(OCC1O[C@@H](OC(=O)c2cc(O)c(O)c(O)c2)[C@@H](OC(=O)c2cc(O)c(O)c(O)c2)[C@@H](OC(=O)c2cc(O)c(O)c(O)c2)[C@@H]1OC(=O)c1cc(O)c(O)c(O)c1)c1cc(O)c(O)c(O)c1 (stereo partly drawn),74.8% (active)
19,Cc1cc(C)n2nc(C(=O)Oc3ccc4c(c3)OCO4)nc2n1,3.36%
20,Cc1[nH]c2ccccc2c1C(=O)CN1CCCC(C)C1 (stereo not drawn),-7.18%
21,CCc1c(-c2ccccc2)nc(N)c(C#N)c1-c1cccs1,11.5%
